Growth inhibition data for 5 compounds are collected here from PubChem BioAssay (NCI).

The nature of assay [1]: NCI Yeast Anticancer Drug Screen. Data for the rad50 strain (AID 155).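 Also: 0% = growth of vehicle-only cultures of the same strain.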 The conditions noted are these: S. cerevisiae rad50 strain growth inhibition, active compounds read high. The procedure, abridged: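 Compounds were tested on a yeast strain with an engineered DNA damage repair alteration; the reported value is growth inhibition normalised to vehicle treatment.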
A short description of assay [2]: NCI Yeast Anticancer Drug Screen. Data for the mec2-1 strain (AID 157). The conditions noted are these: S. cerevisiae mec2-1 strain, active compounds read high. The essentials: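 Readout is yeast growth inhibition, normalised to vehicle-treated controls, in the mec2-1 strain exposed to compound.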
Assay [3] in a line: NCI Yeast Anticancer Drug Screen. Data for the sgs1 mgt1 strain (AID 161).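 Also: 0% = growth of cultures given vehicle only.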 The conditions noted are these: S. cerevisiae sgs1 mgt1 strain, active compounds read high. The procedure, abridged: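 Yeast cells carrying a defined DNA-repair defect were exposed to test compounds. Growth inhibition was measured relative to vehicle-treated controls.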
Assay [4] is described as follows: NCI Yeast Anticancer Drug Screen. Data for the cln2 rad14 strain (AID 165).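 Also: 0% = growth equal to vehicle treated cultures.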 The conditions noted are these: S. cerevisiae cln2 rad14 strain, active compounds read high. The procedure, abridged:
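Relative to vehicle controls, growth inhibition of compound-treated cln2 rad14 yeast was recorded.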

Assay [5] is described as follows: NCI Yeast Anticancer Drug Screen. Data for the bub3 strain (AID 167). The conditions noted are these: S. cerevisiae bub3 mutant strain, active compounds read high. The essentials:
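Growth of a checkpoint-deficient yeast mutant is measured after compound exposure. Values represent inhibition relative to vehicle.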

Assay [6] is described as follows: NCI Yeast Anticancer Drug Screen. Data for the mlh1 rad18 strain (AID 175). The note with it: S. cerevisiae mlh1 rad18 strain growth inhibition, active compounds read high. The essentials: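 Test agents were incubated with a yeast strain of defined genotype (DNA damage repair defect). Inhibition of growth was derived by comparison with vehicle-exposed cultures.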
Setting [7] is: at 5.0 µM (retest, dose inferred, filed as 0.5).
Where [8] appears, read: at 50.0 µM (retest, dose inferred, filed as 5.0).

The panel holds about 79,000 compounds, 15% with a hit somewhere; the sample as a whole holds those more often. The source made the active and inactive calls. Rule as the data show it: active = growth inhibition above about 70%; inactive = the rest.

As to `CN(C)C1CCC(N=Nc2cc([N+](=O)[O-])ccc2C(=O)O)CC1` (stereo not given), the growth inhibition is -7% (inactive) in assay [1] (setting [7]); 55% (inactive) in assay [1] (setting [8]); 86.2% (active) in assay [1] (at 50.0 µM); 7% (inactive) in assay [2] (setting [7]); 23% (inactive) in assay [2] (setting [8]); 56.7% (inactive) in assay [2] (at 50.0 µM). Moreover, the growth inhibition in assay [3] (setting [7]) was -2% (inactive); in assay [3] (setting [8]), 49% (inactive); in assay [3] (at 50.0 µM) it was 83.6% (active); in assay [4] (setting [7]), 1% (inactive); in assay [4] (setting [8]), 18% (inactive); in assay [4] (at 50.0 µM) it was 15.6% (inactive). Besides, the growth inhibition in assay [5] (setting [7]) is 7% (inactive); in assay [5] (setting [8]), 87% (active); in assay [5] (at 50.0 µM), 94.3% (active); in assay [6] (setting [7]) it was -1% (inactive); in assay [6] (setting [8]), 61% (inactive); in assay [6] (at 50.0 µM), 84.9% (active).
As for `Cc1c[n+](=O)c2ccccc2n1[O-]`, the growth inhibition in assay [1] (setting [7]) was -21% (inactive); in assay [1] (setting [8]), 10% (inactive); in assay [1] (at 50.0 µM), 2.6% (inactive); in assay [2] (setting [7]), -14% (inactive); in assay [2] (setting [8]), -16% (inactive); in assay [2] (at 50.0 µM) it was -16.6% (inactive). The growth inhibition in assay [3] (setting [7]) was -9% (inactive); in assay [3] (setting [8]), -7% (inactive); in assay [3] (at 50.0 µM) it was -20.4% (inactive); in assay [4] (setting [7]), 8% (inactive); in assay [4] (setting [8]) it was 1% (inactive); in assay [4] (at 50.0 µM) it was 70.8% (active). Moreover, the growth inhibition in assay [5] (setting [7]) is 13% (inactive); in assay [5] (setting [8]) it was -11% (inactive); in assay [5] (at 50.0 µM) it was -10.6% (inactive); in assay [6] (setting [7]) it was -11% (inactive); in assay [6] (setting [8]) it was -6% (inactive); in assay [6] (at 50.0 µM), -0.1% (inactive).
Regarding `NC(=S)N/N=C\c1nccc2c(C(F)(F)C(F)(F)C(F)(F)F)cccc12`, the growth inhibition was 26% (inactive) in assay [1] (setting [7]); 61% (inactive) in assay [1] (setting [8]); 57.9% (inactive) in assay [1] (at 50.0 µM); 39% (inactive) in assay [2] (setting [7]); 69% (inactive) in assay [2] (setting [8]); 74.5% (active) in assay [2] (at 50.0 µM). For the same compound, the growth inhibition in assay [3] (setting [7]) was 39% (inactive); in assay [3] (setting [8]) it was 69% (inactive); in assay [3] (at 50.0 µM), 74% (active); in assay [4] (setting [7]), 10% (inactive); in assay [4] (setting [8]), 62% (inactive); in assay [4] (at 50.0 µM), 69.6% (inactive). The growth inhibition was 11% (inactive) in assay [5] (setting [7]); 81% (active) in assay [5] (setting [8]); 75.6% (active) in assay [5] (at 50.0 µM); 24% (inactive) in assay [6] (setting [7]); 69% (inactive) in assay [6] (setting [8]); 73.3% (active) in assay [6] (at 50.0 µM).
As for `CN(Cc1ccccc1)c1nc(=[N+](C)C)ss1`, the growth inhibition in assay [1] (setting [7]) is 5% (inactive); in assay [1] (setting [8]), -1% (inactive); in assay [1] (at 50.0 µM) it was 4.35% (inactive); in assay [2] (setting [7]) it was -5% (inactive); in assay [2] (setting [8]) it was -1% (inactive); in assay [2] (at 50.0 µM) it was 8.8% (inactive). Moreover, the growth inhibition in assay [3] (setting [7]) was 11% (inactive); in assay [3] (setting [8]), 8% (inactive); in assay [3] (at 50.0 µM), 26.3% (inactive); in assay [4] (setting [7]) it was 17% (inactive); in assay [4] (setting [8]), 15% (inactive); in assay [4] (at 50.0 µM), -30.9% (inactive). The growth inhibition is 14% (inactive) in assay [5] (setting [7]); 11% (inactive) in assay [5] (setting [8]); 12.2% (inactive) in assay [5] (at 50.0 µM); 10% (inactive) in assay [6] (setting [7]); 16% (inactive) in assay [6] (setting [8]); 33.4% (inactive) in assay [6] (at 50.0 µM).
Consider `COc1ccc(/C=C2\CCC(CN(C)C)C2=O)cc1` (stereo not given), for which the growth inhibition in assay [1] (setting [7]) was 19% (inactive); in assay [1] (setting [8]), 89% (active); in assay [1] (at 50.0 µM) it was 93.8% (active); in assay [2] (setting [7]) it was 19% (inactive); in assay [2] (setting [8]), 99% (active); in assay [2] (at 50.0 µM), 93.3% (active). Moreover, the growth inhibition was 33% (inactive) in assay [3] (setting [7]); 99% (active) in assay [3] (setting [8]); 93.2% (active) in assay [3] (at 50.0 µM); 27% (inactive) in assay [4] (setting [7]); 48% (inactive) in assay [4] (setting [8]); 91.8% (active) in assay [4] (at 50.0 µM). Besides, the growth inhibition in assay [5] (setting [7]) is 36% (inactive); in assay [5] (setting [8]), 99% (active); in assay [5] (at 50.0 µM), 92.6% (active); in assay [6] (setting [7]) it was 24% (inactive); in assay [6] (setting [8]), 98% (active); in assay [6] (at 50.0 µM), 88.8% (active).
